Assay outcomes (PubChem)
PfHsp90 yeast 2 = growth inhibition of PfHsp90-expressing yeast, primary screen, antimalarial PfHsp90 inhibitor project, S. cerevisiae, BacTiter-Glo luminescence, single point, set 2; 310,000 tested, 0.32% active; BacTiter-Glo ATP, 48 h; yeast lacking PDR1 and PDR3 efflux regulators; inhibition, % at 9.4 µM;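 active means every replicate shows inhibition above about 80%, whatever the replicate mean, limit read from the data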;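 further: 0% = DMSO neutral controls and 100% = 20 µM radicicol positive controls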
V-ATPase pH = regulators of yeast V-ATPase proton pumping, primary screen, pHLuorin cytosolic pH fluorescence. AID 504577, 2011. response, % at 10 µM. 350,000 tested, 0.37% active. S. cerevisiae; in the data active means response mostly above about 7.3%, no sharp cut-off; inactive means mostly below about 5.4%; further: actives read high
SKKanGAS inh = S. pyogenes SKKanGAS growth inhibitors in kanamycin, primary screen, streptokinase expression inhibitor project, SKKanGAS strain, BacTiter-Glo luminescence; inhibition, % at 7.5 µM; 300,000 tested, 1.3% active; 6 h;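 active means mean replicate score, as percent of positive control median, at least 50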;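 further: strain carries kanamycin resistance gene driven by streptokinase promoter and grows in 40 µg/ml kanamycin; loss of luminescence reflects streptokinase promoter inhibition or plain growth inhibition; 0% = median of DMSO wells and 100% = positive control at its reference dose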
tim10-1 inh = growth inhibitors of tim10-1 mutant yeast, primary screen, luminescence, uHTS. inhibition, % at 20 µM. AID 463190, 2010. 330,000 tested, 2.2% active. S. cerevisiae tim10-1 ts strain growth, BacTiter-Glo, 24 h;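 active means inhibition of at least 40%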;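 further: mutant grown at 25 °C; 0% = DMSO wells with yeast and 100% = wells holding no yeast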
TIM10 inh = growth inhibitors of isogenic TIM10 control yeast, primary screen, counter-screen for tim10-1 yeast inhibitor project, luminescence, uHTS; S. cerevisiae TIM10 strain growth, BacTiter-Glo luminescence, 24 h; inhibition, % at 10 µM; 330,000 tested, 1.4% active; AID 463195, 2010;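 active means inhibition of 40% or more at the single tested concentration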;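 further: wild-type TIM10 isogenic control strain grown at permissive 25 °C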
tim23-1 inh = growth inhibitors of tim23-1 mutant yeast, primary screen, luminescence, uHTS. S. cerevisiae tim23-1 growth, BacTiter-Glo luminescence, 24 h. inhibition, % at 20 µM. 330,000 tested, 1.3% active;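 active means growth inhibition of the mutant yeast at or above 50%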;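 further: temperature-sensitive mutant grown at 25 °C; plate controls were DMSO-treated mutant yeast for no effect and medium wells lacking yeast for full effect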
tim10-1 confirm = growth inhibitors of tim10-1 mutant yeast, confirmation, single concentration, luminescence, S. cerevisiae; 7,400 tested, 56% active; S. cerevisiae tim10-1 ts strain growth, BacTiter-Glo, 24 h; shares compounds with tim10-1 inh; inhibition, % at 20 µM;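 active means inhibition of yeast growth at or above a set limit in either of two repeat tests at 20 µM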;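 further: tim10-1 mutant grown at permissive 25 °C to find synthetic lethal compounds; 0% = DMSO yeast wells and 100% = medium wells without yeast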
TIM10 conf = growth inhibitors of wild-type TIM10 yeast, confirmation, counter-screen for tim10-1 synthetic lethality project, single concentration, luminescence, S. cerevisiae | shares compounds with TIM10 inh | S. cerevisiae tim10 strain growth, BacTiter-Glo luminescence, 24 h | inhibition, % at 10 µM | 4,600 tested, 63% active | AID 463215, 2010;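 active means inhibition of yeast growth at or above a set limit in either of two replicates at 10 µM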;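 further: this counterscreen used the strain with wild-type TIM10; 0% = yeast with DMSO and 100% = medium wells lacking yeast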
tim23-1 conf = tim23-1 mutant yeast growth inhibitors, confirmation, luminescence, single concentration; shares compounds with tim23-1 inh; AID 463218, 2010; S. cerevisiae tim23-1 growth, BacTiter-Glo luminescence, 24 h; 4,400 tested, 83% active; inhibition, % at 20 µM;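 active means inhibition above about 39% in either of two replicate wells at 20 µM, limit read from the data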;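 further: temperature-sensitive tim23-1 mutant grown at 25 °C; 0% = DMSO wells with yeast and 100% = medium wells without yeast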
* = called active by the depositor; u = inconclusive; x = no result shown. Sampled rows, rich in hits. Any-hit rate of the full collection: about 4.6%.

SMILES	PfHsp90 yeast 2	V-ATPase pH	SKKanGAS inh	tim10-1 inh	TIM10 inh	tim23-1 inh	tim10-1 confirm	TIM10 conf	tim23-1 conf
COc1ccc(Br)cc1/C=N/NC(=O)CNC(=O)C1COc2ccccc2O1 (stereo not drawn)	-1.4	4.8	-0.2	28.5	13.2	14.6	x	x	x
CN(C)c1ccc(/C=C/c2ccc3ccccc3[n+]2C)cc1	54.2	1.6	u	84.5*	80.6*	75.2*	81.4*	8.6	76.1*
CCn1c(CNc2cccc(Cl)c2)nnc1SCC(=O)OC1CCCCC1	-27.1	3.3	0.6	32.5	34.5	43.1	x	x	x
CCOc1ccc(NC(=S)Nc2ccc(OCc3ccccc3)cc2)cc1	11.8	-2.3	2.6	10.4	4.9	3.3	x	x	x
O=C(CSc1nc(O)cc(=O)n1-c1ccc(Cl)c(Cl)c1)Nc1ccc(Cl)cc1Cl	-12.1	-6.0	23.4	-2.0	15.9	-4.6	x	x	x
CCOc1ccc(/C=N/NC(=O)c2csc(C)c2C)c(OCC)c1	5.3	9.1	-5.1	4.7	-13.1	6.0	x	x	x
C/C(=N\NC(=O)c1ccco1)c1cc2ccccc2o1	-31.2	1.2	-3.8	-4.2	13.6	16.7	x	x	x
COc1ccc(/C=C\C(=O)c2c(O)ccc3c(C)cc(=O)oc23)cc1OC	-18.4	2.1	-6.2	53.3*	46.6*	54.3*	50.3*	50.5*	52.2*
CCOC(=O)C1C(C)=C(Nc2ccc(OC)cc2)C(=O)N1c1ccc(OC)cc1 (stereo not drawn)	6.6	-0.9	-0.6	3.4	-8.4	-12.1	x	x	x
Cc1cc[n+](Cc2ccccc2)c(N)c1	-15.4	4.6	-1.4	-2.8	3.0	7.3	x	x	x
CC(OC(=O)c1cc(=O)[nH]c2ccccc12)C(=O)N1C(C)CCCC1C (stereo not drawn)	-24.1	4.8	x	-2.0	5.5	10.2	x	x	x
Cc1cc(OC(C)C(=O)NCC2CCC(C(=O)O)CC2)c2c(C)cc(=O)oc2c1 (stereo not drawn)	2.2	-2.1	-2.1	-6.8	-10.4	-8.7	x	x	x
N/C(=N\OC(=O)COc1ccc(Br)cc1)c1cccc([N+](=O)[O-])c1	-3.1	3.7	0.7	0.9	-12.1	6.2	x	x	x
COC(=O)N/N=C/c1ccc([N+](=O)[O-])s1	1.8	-0.4	-3.3	42.1*	30.0	82.7*	33.5*	x	88.5*
CNc1nc(N)c([N+](=O)[O-])c(Nc2cccc(F)c2)n1	12.0	-1.0	-4.0	52.4*	66.6*	80.5*	48.0*	79.2*	79.0*
Cc1cccc(/C(N)=N/OC(=O)c2ccc3c(c2)OCO3)c1	19.8	-0.7	-2.1	74.6*	82.6*	87.6*	65.8*	-5.8	85.1*
COc1cc(/C=C/C(=O)c2ccccc2O)cc(OC)c1OC	-12.1	4.0	-6.0	53.5*	37.1	62.1*	43.0*	x	55.1*
Cc1ccc(C)c(NC(=S)N/N=C2/CCCCc3ccccc32)c1	-35.4	1.2	54.7*	54.3*	44.6*	56.6*	35.1*	-1.3	43.8*
Cc1ccc(C)c(-c2nnc(NC(=O)c3ccco3)o2)c1	x	7.1	-9.0	1.2	-7.8	20.2	x	x	x
CN(NS(=O)(=O)c1ccc(F)cc1)c1ncc(C(F)(F)F)cc1Cl	-29.1	1.4	3.7	16.1	12.1	9.7	x	x	x
O=C1C=C(c2ccccc2)C(c2ccccc2)C1 (stereo not drawn)	x	-1.4	x	x	x	x	x	x	x
CC1=CC2=NC(=O)C(c3ccccc3)C(=O)N2C=C1 (stereo not drawn)	-9.3	1.7	x	x	x	x	x	x	x
Cc1c(CCC(=O)NCCC(=O)O)c(=O)oc2c(C)c3oc4c(c3cc12)CCCC4	-12.9	-1.2	11.7	6.7	15.0	16.9	x	x	x
N#C/C(=C\c1ccc(Cl)c([N+](=O)[O-])c1)c1ccccn1	-24.1	1.9	-2.2	53.7*	64.2*	60.4*	66.3*	72.8*	69.5*
CC1CCCCC1NC(=O)/C(C#N)=C/c1ccc(OCC(N)=O)cc1 (stereo not drawn)	24.6	4.5	-5.1	48.4*	45.5*	55.5*	33.0*	16.5	49.7*
SMILES	PfHsp90 yeast 2	V-ATPase pH	SKKanGAS inh	tim10-1 inh	TIM10 inh	tim23-1 inh	tim10-1 confirm	TIM10 conf	tim23-1 conf
CCOC(=O)c1nnc(-c2cccs2)nc1Oc1ccccc1C(=O)OC	8.7	-2.7	-1.2	41.5*	49.1*	51.1*	27.1	35.2*	49.6*
CCOC(=O)C1=C(C)N=c2s/c(=C\c3ccc(OCC(=O)O)cc3)c(=O)n2C1c1ccc(Cl)cc1 (stereo not drawn)	-42.5	4.9	25.5	28.6	32.4	43.0	x	x	x
OCCO	-3.3	-0.7	x	-7.8	5.3	-12.1	x	x	x
O=[N+]([O-])c1cnc(Sc2ccncn2)s1	103.0*	9.0	17.5	46.8*	81.9*	68.5*	49.1*	95.4*	52.6*
N/C(Cc1ccc(Cl)cc1Cl)=N\OC(=O)Cc1ccccc1	16.9	-1.6	23.6	52.2*	85.9*	74.8*	22.6	87.9*	61.0*
COc1ccccc1C(=O)Nc1nc2ccc(S(C)(=O)=O)cc2s1	-7.3	-4.4	-8.1	33.3	9.8	-7.9	x	x	x
O=C(c1ccc2[nH]ccc2c1)N1CCCC(Nc2ccccc2)C1 (stereo not drawn)	-6.4	-6.1	-4.0	25.7	3.4	12.9	x	x	x
N#C/C(=C\c1ccco1)Sc1nc2ccccc2s1	21.0	5.0	11.9	50.4*	56.2*	58.1*	58.2*	44.4*	50.8*
Cc1ccc(N2CCN(C(=O)c3cc(-c4ccc(F)cc4)[nH]c3C)CC2C)cc1 (stereo not drawn)	-55.0	0.0	24.8	52.0*	31.7	73.8*	50.7*	x	55.1*
CN(Cc1ccccc1)C(=O)c1ccc([N+](=O)[O-])o1	-15.2	2.5	-7.0	68.0*	75.3*	50.4*	69.1*	72.2*	64.2*
CC(C)c1ccc(C(O)P(=O)(OC2CCCCC2)OC2CCCCC2)cc1 (stereo not drawn)	x	1.9	13.5	43.9*	34.0	57.6*	26.1	x	46.0*
COc1cc(C(=O)Oc2cccc(C=O)c2)cc(OC)c1OC	-22.7	3.4	1.5	33.1	24.0	26.1	x	x	x
CCOC(=O)CC/C(=N\NC(N)=O)c1ccc(OC)c(Cl)c1	-7.9	-1.4	1.4	-21.0	-11.7	-5.8	x	x	x
